Test results reported in PubChem BioAssay (NCI).
About 79,000 compounds went through this panel and 15% of them were active in at least one assay; those are over-represented in the sample as a whole. The source made the active and inactive calls. Rule as the data show it: active = growth inhibition above about 70%; inactive = the rest.

How the values were obtained:
[1] = NCI Yeast Anticancer Drug Screen. Data for the rad50 strain (AID 155);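 also: 0% = growth of vehicle-only cultures of the same strain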; details: S. cerevisiae rad50 strain growth inhibition; at 50.0 µM; active compounds read high
Procedure, shortened: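 Growth of the mutant yeast was measured after compound exposure and referenced to vehicle-treated cultures.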

[2] = NCI Yeast Anticancer Drug Screen. Data for the mec2-1 strain (AID 157); details: S. cerevisiae mec2-1 strain, at 50.0 µM, active compounds read high
Procedure, shortened: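 Readout is yeast growth inhibition, normalised to vehicle-treated controls, in the mec2-1 strain exposed to compound.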

[3] = NCI Yeast Anticancer Drug Screen. Data for the sgs1 mgt1 strain (AID 161);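 also: 0% = growth of cultures given vehicle only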; details: S. cerevisiae sgs1 mgt1 strain, at 50.0 µM, active compounds read high
Procedure, shortened: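 This yeast growth screen uses a strain with defined DNA-repair lesions; compound-treated growth is compared with vehicle-treated growth.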

[4] = NCI Yeast Anticancer Drug Screen. Data for the cln2 rad14 strain (AID 165);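 also: 0% = growth equal to vehicle treated cultures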; details: S. cerevisiae cln2 rad14 strain, at 50.0 µM, active compounds read high
Procedure, shortened: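 Relative to vehicle controls, growth inhibition of compound-treated cln2 rad14 yeast was recorded.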

[5] = NCI Yeast Anticancer Drug Screen. Data for the bub3 strain (AID 167); details: S. cerevisiae bub3 mutant strain, at 50.0 µM, active compounds read high
Procedure, shortened: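 Whole-cell yeast assay. The mutant strain was incubated with compounds, and growth inhibition was determined by comparison with vehicle-treated cells.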

[6] = NCI Yeast Anticancer Drug Screen. Data for the mlh1 rad18 strain (AID 175); details: S. cerevisiae mlh1 rad18 strain growth inhibition; at 50.0 µM; active compounds read high
Procedure, shortened: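 Test agents were incubated with a yeast strain of defined genotype (DNA damage repair defect). Inhibition of growth was derived by comparison with vehicle-exposed cultures.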

Measured: growth inhibition

NC(=S)N/N=C1\C(=O)N(CCc2ccccc2)C(=O)C1C(=O)NCCc1ccccc1 (configuration not stated)
inactive: [1] -16.4% | [2] -27.7% | [3] -35.6% | [4] 14.1% | [5] -5.8% | [6] -15.2%

COC(=O)c1s/c(=N\C(=S)N(C)C)n(-c2ccc(Cl)cc2)c1C(=O)OC
inactive: [1] -0.4% | [2] 2.25% | [3] -4.1% | [4] -40.1% | [5] -21.9% | [6] -3.2%

COC(=O)C(C)=C1CCCCC1
inactive: [1] 17.9% | [2] -3.9% | [3] -13.2% | [4] -38% | [5] 11.6% | [6] -13.2%

Clc1ccc(C(=C(c2ccc(Cl)cc2)c2ccc(Cl)cc2)c2ccc(Cl)cc2)cc1
inactive: [1] -3.85% | [2] 5.4% | [3] 3.5% | [4] -3.35% | [5] 10.4% | [6] -1.45%

BrC=C1c2ccccc2-c2ccccc21
inactive: [1] 5.45% | [2] -7.35% | [3] 3.9% | [4] 22.6% | [5] 2.35% | [6] 4.55%

CC(=O)OCc1nc2ncnc(N)c2[nH]1
inactive: [1] 0.5% | [2] -5.65% | [3] -11.4% | [4] -52.4% | [5] -3.4% | [6] -4.9%

CCCCC/C(C)=N\O
inactive: [1] -19% | [2] 3.8% | [3] 3.35% | [4] -13.6% | [5] -7.15% | [6] 13.2%

O=C(O)CCCN1CCCCC1
inactive: [1] -22.1% | [2] -32.4% | [3] -30.2% | [4] -4.7% | [5] -63.9% | [6] 8.8%

CN(C)c1ccc(/C=C/c2nc3ccc(Cl)cc3[nH]2)cc1
inactive: [1] -5.55% | [2] 0.1% | [3] -1.9% | [4] 5.75% | [5] -8.2% | [6] -14.1%

Cc1ccc(Br)cc1C(=O)O
inactive: [1] 20.8% | [2] 2.25% | [3] 15.2% | [4] 13.8% | [5] -6.1% | [6] 15.4%

CC(CO)c1ccccc1 (configuration not stated)
inactive: [1] 8.15% | [2] 1.15% | [3] -13.9% | [4] -32.5% | [5] -13.4% | [6] -4%

O=C(O)c1n[nH]c2ccccc12
inactive: [1] 8.5% | [2] -14.1% | [3] 3.75% | [4] 5.6% | [5] -5.7% | [6] -9.85%

O=C1CCC=Cc2c(O)ccc(O)c21
inactive: [1] 8.65% | [2] -5.25% | [3] 17.8% | [4] 0.55% | [5] -1.1% | [6] 27.9%

Cc1ccc(/C=C/C(=N/NC(=O)c2ccccc2)C(C)CN(C)C)cc1 (configuration not stated)
inactive: [1] 6.6% | [2] 5.65% | [3] 6.45% | [4] -11.2% | [5] 0.25% | [6] 12.9%

Nc1nc(N)nc(-c2ccccc2-c2nc(N)nc(N)n2)n1
inactive: [1] -5.65% | [2] -2.85% | [3] 3.45% | [4] -18% | [5] 14.2% | [6] 6.65%

C=CCC(OC(C)=O)c1cccc(OC)c1OC (configuration not stated)
inactive: [1] 3.7% | [2] 7.2% | [3] -9.45% | [4] -48.7% | [5] -3.25% | [6] -5.3%

Cc1ccc(Cl)cc1NC(=O)Nc1ccc(Cl)c(Cl)c1
inactive: [1] -13.1% | [2] -11.1% | [3] -4.25% | [4] -4.5% | [5] 18.2% | [6] -4.75%

COc1cc2c(cc1OC)C(CCN)NCC2 (configuration not stated)
inactive: [1] -8.75% | [2] 7.2% | [3] -2.55% | [4] 7.3% | [5] -3.95% | [6] -9.25%

O=c1cc(CC(O)(c2ccccc2)c2ccccc2)cc[nH]1
inactive: [1] 16.1% | [2] 3.8% | [3] -4.65% | [4] -10.8% | [5] -0.35% | [6] -1%

CN(C)C=N[C@@H](C(=O)O)c1ccccc1
inactive: [1] -8.85% | [2] -19.1% | [3] -11.4% | [4] 8.8% | [5] -4.95% | [6] 9.8%

CCOC(=O)C(=CNc1ccc(N(CC)CC)cc1)C(=O)OCC
inactive: [1] -12.7% | [2] -7.85% | [3] -8% | [4] 47.6% | [5] 8.3% | [6] 0.35%

OCC(O)C(O)C(O)c1nn(-c2ccccc2)c2nc3ccc(Cl)cc3nc12 (configuration not stated)
inactive: [1] -0.8% | [2] 9% | [3] 6.05% | [4] -3.8% | [5] 9.25% | [6] 5.3%

CN(C)Cc1[nH]c2ccccc2c1Sc1ccccc1
inactive: [1] 0.85% | [2] 2.4% | [3] 24.6% | [4] 6.2% | [5] -27.9% | [6] 30.8%

CN(C)S(=O)(=O)C(CO)c1ccccc1 (configuration not stated)
inactive: [1] 5.75% | [2] 12.9% | [3] 6.8% | [4] 3.15% | [5] -5.4% | [6] 10.5%

OCc1cc2ccc3ccccc3c2[nH]1
inactive: [1] 25.3% | [2] 24.9% | [3] 47.9% | [4] 2.65% | [5] 25.5% | [6] 25.6%

O=C1OC2=C(CCCCC2)C(N2CCCCC2)C12SCCCS2 (configuration not stated)
inactive: [1] -7.9% | [2] -6.2% | [3] -5.2% | [4] -17.3% | [5] -3.25% | [6] -14.9%

CC1(C)CC(=O)C(/C=N/C(=S)NC2CCCCC2)=C(O)C1
inactive: [1] -13.2% | [2] -20.1% | [3] -31.5% | [4] 10.6% | [5] -7.7% | [6] -8%

O=[N+]([O-])c1ccc2nc(NCCCO)c3ccccc3c2c1
inactive: [1] 8.2% | [2] 11.3% | [3] 3.85% | [4] -0.9% | [5] 12.1% | [6] 12.1%

CCCCCCCCCCCCCCCCCCC1=CC(=O)c2ccccc2C1=O
inactive: [1] 16.1% | [2] 3% | [3] 25.6% | [4] 31% | [5] 8.4% | [6] 14.9%

Nc1nc(N)nc(-c2ccc([N+](=O)[O-])o2)n1
inactive: [1] 41.8% | [2] 10.8% | [3] 29.9% | [4] 20.8% | [5] 12.2% | [6] 41.6%

O=[N+]([O-])c1cc(C(F)(F)F)ccc1F
inactive: [1] -16% | [2] -15.2% | [3] -2.3% | [4] -25.8% | [5] -12.4% | [6] -0.15%

CCCCOC(=O)C(N)Cc1ccccc1 (configuration not stated)
inactive: [1] -20.4% | [2] -2.3% | [3] -5.65% | [4] -44.5% | [5] 23.6% | [6] -22.2%

CCCCCCCCCCCCCCCCCCCCCCCC
inactive: [1] 0.1% | [2] 2.3% | [3] 18.7% | [4] -53% | [5] 21.7% | [6] -13.2%

CC(=O)[C@H]1CC[C@H]2[C@@H]3CC(=O)C4=CC(=O)CC[C@]4(C)[C@H]3C(=O)C[C@]12C
inactive: [1] 11.3% | [2] -12.2% | [3] 11.2% | [4] -25.6% | [5] 0.45% | [6] -4.9%

CN(C)c1nc(=NCc2cccs2)ss1
inactive: [2] 46.3% | [4] 45.2% | [5] 60.5% | [6] 65.7%
active: [1] 71.2% | [3] 77.5%

Cc1cccc(Cl)c1NC(=O)c1cccc([N+](=O)[O-])c1
inactive: [1] 0.15% | [2] 40.6% | [3] 22.9% | [4] -7.95% | [5] 32.4% | [6] 46.4%

CCOC(=O)C(Cc1ccc(O)cc1)NC(=O)c1cc2c(cn1)[nH]c1ccccc12 (configuration not stated)
inactive: [1] 11% | [2] 16.2% | [3] 7.45% | [4] -19.8% | [5] -1% | [6] 4.65%

COc1cc(C(=O)Nc2cccc3ccccc23)c(Br)c(OC)c1OC
inactive: [1] 19.3% | [2] 17.3% | [3] 39.5% | [4] 26.9% | [5] 53.5% | [6] 32.7%

CC(C)S(=O)(=O)/C=C(\I)c1ccccc1
inactive: [1] 3.7% | [2] 8.7% | [3] -11.2% | [4] 6.9% | [5] 33.2% | [6] -11.4%

CC(C)(C)SCCCCO
inactive: [1] -7.3% | [2] 19.4% | [3] -0.8% | [4] 0.35% | [5] -5.2% | [6] -3.15%

NC(=O)c1ccccc1N=NNc1ccccc1
inactive: [1] 17.5% | [2] -4.65% | [3] 2.8% | [4] -28.5% | [5] -25.1% | [6] 16.1%

S=C(N/N=C/c1ccc(Cl)cc1Cl)NC1CCc2ccccc21 (configuration not stated)
inactive: [1] -12.3% | [2] 20.5% | [3] -9.7% | [4] -33.8% | [5] -7.95% | [6] -9.25%
